According to PubChem BioAssay (EPA / NIEHS):
Several values for one entry are separate records, joined by “and”; a condition that tells them apart may be missing. Equal entries are not always repeated. Activity calls are given as the source filed them. Rule for the calls: active = hit-call score of the fitted dose curve at least 0.9, where 1 is the maximum; inactive = score below 0.9.

These molecules were tested on Interleukin-1 alpha (IL1a), IL1A (gene 3552) (assay: BSK_LPS_IL1a: BioMAP Diversity Plus: LPS Assay for Interleukin-1 alpha (IL1a) Biomarker Activity (AID 2283080)). Conditions: primary human HUVEC with PBMC; actives raise or lower the signal.
Description: BSK_LPS is a cell-based, multiplexed-readout assay that uses umbilical vein endothelium and peripheral blood mononuclear cells, a human vascular primary cell co-culture, with measurements taken at 24 hours after chemical dosing in a 96-well plate.BSK_LPS_IL1a is an assay component measured in the BSK_LPS assay. It measures IL-a antibody related to regulation of gene expression using ELISA technology.Data from the assay component BSK_LPS_IL1a was analyzed into 1 assay endpoint. This assay endpoint, BSK_LPS_IL1a, was analyzed with bidirectional fitting relative to DMSO as the negative control and baseline of activity. Using a type of binding reporter, gain or loss-of-signal activity can be used to understand changes in the signaling as they relate to the gene IL1A. Furthermore, this assay endpoint can be referred to as a primary readout, because this assay has produced multiple assay endpoints where this one serves a signaling function. To generalize the intended target to other relatable targets, this assay endpoint is annotated to the cytokine intended target family, where the subfamily is interleukins.
The levels of cell surface (or secreted, indicated by the prefix "s") biomarker endpoints were measured by ELISA. Overt cytotoxicity to cells in confluent adherent cultures (all systems other than the BT system) was assessed by measuring total protein levels using sulforhodamine B (SRB) staining in parallel cultures at the time of biomarker measurements, indicated as SRB endpoints. For proliferation assays for adherent cell types, individual cell types are cultured at sub-confluence and relative cell numbers quantified by SRB staining at time points optimized for each system (48 h: 3C and CASM3C systems; 72 h: BT and HDF3CGF systems; 96 h: SAg system). SRB was performed by staining cells with 0.1% SRB after fixation with 10% TCA and reading wells at 560 nm.Viability and proliferation of PBMC (T cells) was quantified by Alamar Blue reduction for the SAg and BT systems. For PBMC viability (referred to as PBMC Cytotoxicity within the assay endpoint names), cells were plated (75,000/well in a 96-well plate) and then chemical samples added for 1 h before addition of activators, SEB and TSST-1 (20 ng/mL final concentration each). Cells were incubated for 90 h. Then, Alamar Blue (20 uL/well) (Invitrogen, Cat DAL1100) was added for 6 h, and the plates were read with a fluorescence microplate reader at 546/580 nm (excitation/emission). For PBMC proliferation, cells were plated and activated as above but incubated for only 16 h prior to addition of Alamar Blue. Plates were read after 6 h.

Q: For N[C@@H](Cc1cc(I)c(Oc2ccc(O)c(I)c2)c(I)c1)C(=O)O, which outcome is on record?
A: inactive

Q: With C=CCOC(Cn1ccnc1)c1ccc(Cl)cc1Cl (stereo not given) as the molecule, how does the outcome read?
A: inactive

Q: Which outcome does the source give for COC(=O)c1ccc(I)cc1S(=O)(=O)NC(=O)Nc1nc(C)nc(OC)n1 here?
A: inactive

Q: For C#CCOC(=O)[C@@H](C)Oc1ccc(Oc2ncc(Cl)cc2F)cc1, which outcome is on record?
A: inactive

Q: CCCN(CCC)C(=O)SCC was tested. Which outcome did it give?
A: inactive

Q: How did the outcome turn out when O=C(c1ccccc1)C1CCCCC1 was run?
A: inactive

Q: With COC(=O)c1cccc(C)c1S(=O)(=O)NC(=O)Nc1nc(OCC(F)(F)F)nc(N(C)C)n1 as the molecule, how does the outcome read?
A: inactive

Q: For CCOC(=O)COc1cc(-n2ncc(C(F)(F)F)c(C)c2=O)c(F)cc1Cl, which outcome is on record?
A: inactive

Q: CCCCOCCOCCOCc1cc2c(cc1CCC)OCO2 was tested. Which outcome did it give?
A: inactive

Q: COc1c(Cl)ccc(Cl)c1C(=O)O was tested. Which outcome did it give?
A: inactive

Q: How did the outcome turn out when CCC(C)OC(=O)N1CCCCC1CCO (stereo not given) was run?
A: inactive

Q: C[C@]12CC[C@@H]3c4ccc(O)cc4C[C@@H](CCCCCCCCCS(=O)CCCC(F)(F)C(F)(F)F)[C@H]3[C@@H]1CC[C@@H]2O (stereo not given in full) was tested. Which outcome did it give?
A: inactive

Q: For CCCCC(CC)CN1C(=O)C2C3C=CC(C3)C2C1=O (stereo not given), which outcome is on record?
A: inactive

Q: Which outcome does the source give for C[C@]12C[C@H](O)[C@H]3[C@@H](CCC4=CC(=O)CC[C@@]43C)[C@@H]1CC[C@@H]2C(=O)CO here?
A: inactive

Q: Cc1nn(C)c(Oc2ccccc2)c1C=NOCc1ccc(C(=O)OC(C)(C)C)cc1 was tested. Which AC50 did it give?
A: 13.2 µM (active)

Q: Which outcome does the source give for CCSC(=O)N(CC(C)C)CC(C)C here?
A: inactive

Q: CCOC(=O)NCCOc1ccc(Oc2ccccc2)cc1 was tested. Which outcome did it give?
A: inactive

Q: Which outcome does the source give for COC(=O)c1ccccc1S(=O)(=O)NC(=O)Nc1nc(OC(F)F)cc(OC(F)F)n1 here?
A: inactive

Q: With CCCOC(=O)c1ccc(C(=O)OCCC)nc1 as the molecule, how does the outcome read?
A: inactive

Q: Which outcome does the source give for O=C(O)C1(C(=O)Nc2ccc(Cl)cc2Cl)CC1 here?
A: inactive

Q: How did the outcome turn out when CCOC(=O)[C@H](C)Oc1ccc(Oc2nc3ccc(Cl)cc3o2)cc1 was run?
A: inactive

Q: How did the AC50 turn out when CC(C)CCCCCCc1ccc(O)cc1 was run?
A: 6.77 µM (active)

Q: Which outcome does the source give for CCC(O)=C1C(=O)CC(C(=O)O)CC1=O (stereo not given) here?
A: inactive

Q: CCOC(=O)C(C)Oc1ccc(Oc2nc3ccc(Cl)cc3o2)cc1 (stereo not given) was tested. Which outcome did it give?
A: inactive

Q: How did the outcome turn out when CCN(Cc1c(F)cccc1Cl)c1c([N+](=O)[O-])cc(C(F)(F)F)cc1[N+](=O)[O-] was run?
A: inactive

Q: Which outcome does the source give for S=C([S-])NCCNC(=S)[S-].[Mn+2] here?
A: inactive

Q: With CCCOC(=O)NCCCN(C)C as the molecule, how does the outcome read?
A: inactive

Q: With O=C(Nc1ccc([N+](=O)[O-])cc1Cl)c1cc(Cl)ccc1O as the molecule, how does the AC50 read?
A: 0.109 µM (active)

Q: Which outcome does the source give for CC(=O)[C@H]1CC[C@H]2[C@@H]3CCC4=CC(=O)CC[C@]4(C)[C@H]3CC[C@]12C here?
A: inactive

Q: Which outcome does the source give for CCCN(CCC)c1c([N+](=O)[O-])cc(C(F)(F)F)c(N)c1[N+](=O)[O-] here?
A: inactive

Q: How did the outcome turn out when CCCCC(CC)COC(=O)c1ccccc1C(=O)O (stereo not given) was run?
A: inactive

Q: CC(=O)S[C@@H]1CC2=CC(=O)CC[C@]2(C)[C@H]2CC[C@@]3(C)[C@@H](CC[C@@]34CCC(=O)O4)[C@H]12 was tested. Which AC50 did it give?
A: 12.4 µM (active)

Q: How did the outcome turn out when CCCCOC(=O)[C@@H](C)Oc1ccc(Oc2ccc(C(F)(F)F)cn2)cc1 was run?
A: inactive

Q: Which AC50 does the source give for N#CSCSc1nc2ccccc2s1 here?
A: 1.51 µM (active) and 4.83 µM (active)

Q: For S=C(S)NCCNC(=S)S.[Mn+2].[S-]C([S-])=NCCN=C([S-])[S-].[Zn+2], which outcome is on record?
A: inactive

Q: For OB(O)O, which outcome is on record?
A: inactive

Q: How did the outcome turn out when COC(=O)c1c(Cl)nn(C)c1S(=O)(=O)NC(=O)Nc1nc(OC)cc(OC)n1 was run?
A: inactive

Q: For CC1(C)C(C=C(Cl)Cl)C1C(=O)OCc1cccc(Oc2ccccc2)c1 (stereo not given), which outcome is on record?
A: inactive

Q: For CCOC(=O)C(C)Oc1ccc(Oc2cnc3cc(Cl)ccc3n2)cc1 (stereo not given), which outcome is on record?
A: inactive

Q: How did the outcome turn out when c1ccc2[nH]c(-c3cscn3)nc2c1 was run?
A: inactive
